# Screens (PubChem BioAssay)
# LDHA block: qHTS assay for inhibitors of human lactate dehydrogenase; L-lactate dehydrogenase A chain (Homo sapiens), P00338; purified LDHA, NADH/diaphorase-resazurin fluorescence; hits give low values; activity change, % (values are at about 110 or 230 µM); 480,000 tested, 0.15% active; AID 1347041, 2019; in the data active = activity change below about -30%; inconclusive = mostly about -25% to -30%
#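 Human LDH5 at 2 nM final in Tris HCl pH 7.4 with 0.06 mM NADH and 0.2 mM pyruvate, reacted 5 minutes at room temperature. Remaining NADH coupled via diaphorase/resazurin; resorufin fluorescence read at 0 and 20 minutes, normalized to enzyme-free and DMSO wells.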
# D2 PAM-1: Beta-Arrestin HTS for Positive Allosteric Modulators of the Human D2 Dopamine Receptor: Potentiators. D(2) dopamine receptor (Homo sapiens), P14416. DiscoveRx D2 beta-arrestin cells, luminescence, 90 min; 100% = 57 uM dopamine signal. potentiation, % (concentration not given with the values). 360,000 tested, 0.23% active. AID 624464, 2012; in the data active = potentiation above about 50%; inconclusive = mostly about 30% to 49%
# Target sequence (P14416 whole entry, looked up): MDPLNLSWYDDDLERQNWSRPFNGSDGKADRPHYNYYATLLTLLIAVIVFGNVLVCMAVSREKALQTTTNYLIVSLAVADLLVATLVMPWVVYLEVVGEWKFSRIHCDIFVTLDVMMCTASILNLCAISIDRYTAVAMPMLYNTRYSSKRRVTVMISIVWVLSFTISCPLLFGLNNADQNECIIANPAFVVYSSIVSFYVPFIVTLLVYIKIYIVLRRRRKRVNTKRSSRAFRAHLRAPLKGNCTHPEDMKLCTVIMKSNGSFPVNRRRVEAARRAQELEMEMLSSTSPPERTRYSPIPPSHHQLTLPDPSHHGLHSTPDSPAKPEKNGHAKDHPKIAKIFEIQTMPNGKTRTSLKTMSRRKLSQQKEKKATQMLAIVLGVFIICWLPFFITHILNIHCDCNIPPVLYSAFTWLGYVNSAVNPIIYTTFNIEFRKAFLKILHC
#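 D2 cells co-treated with compound plus 50 nM dopamine (EC20) for 90 min at 37 deg C to detect potentiation. Beta-arrestin recruitment was read as enzyme-fragment luminescence after 1 h at ambient temperature. Full response was set by 57 uM dopamine.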
# D2 antagonist: HTS Assay for Allosteric Antagonists of the Human D2 Dopamine Receptor: Primary Screen for Antagonists; D(2) dopamine receptor (Homo sapiens), P14416; HEK293 TREx D2 cells, calcium flux, dopamine EC80; inhibition, % at 10 µM; 340,000 tested, 2% active; AID 485344, 2010; in the data active = inhibition above about 30%; inactive = below that, where a call was filed
#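 Calcium mobilization kinetics were recorded at 1 s intervals in tetracycline-induced HEK293 T-REx D2 cells, first for 180 s after compound addition and then 180 s after EC80 dopamine.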
# D2 ag-1: Beta-Arrestin HTS for Positive Allosteric Modulators of the Human D2 Dopamine Receptor: Agonists; D(2) dopamine receptor (Homo sapiens), P14416; DiscoveRx PathHunter D2 beta-arrestin, luminescence, 90 min; 100% = 57 uM dopamine signal; activation, % (no concentration beside the values); 360,000 tested, 0.084% active; AID 624465, 2012; in the data active = activation above about 40%; inconclusive = between about 15% and that limit
#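 DiscoveRx PathHunter D2 beta-arrestin cells (2,100/well) attached overnight, then compound-stimulated 90 min at 37 C in HBSS/10 mM HEPES/0.1% Tween-20 buffer; beta-galactosidase complementation read by luminescence after 1 h at ambient temperature. Dopamine 57 uM final (EC100) as control.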
# D2 ag-2: HTS Assay for Allosteric Agonists of the Human D2 Dopamine Receptor: Primary Screen for Agonists; D(2) dopamine receptor (Homo sapiens), P14416; AID 485358, 2010; HEK293 T-REx D2 cells, calcium flux agonist mode; 340,000 tested, 0.53% active; activation, % at 2 µM;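 active = activation over 3 SD above normal in the single-dose calcium agonist read, cut at about 30% in these data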
#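 In this primary screen, compounds producing a positive calcium signal within 180 s of addition to tetracycline-induced, force-coupled HEK293 Trex D2 cells are flagged; cells are dye-loaded with a no-wash calcium kit beforehand.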
# D2 PAM-2: HTS Assay for Positive Allosteric Modulators of the Human D2 Dopamine Receptor: Primary Screen for Potentiators; D(2) dopamine receptor (Homo sapiens), P14416; HEK293 T-REx D2, calcium flux, EC20 dopamine potentiation; potentiation, % at 10 µM; 340,000 tested, 0.34% active; AID 485347, 2010;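 active = potentiation over 3 SD above the plate norm, cut at about 30% in these data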
#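 Calcium flux readout, no-wash dye, 1 read/s. Inducible HEK293 Trex D2 line, overnight 30 C. Compound alone 180 s (agonist flags), then EC20 dopamine, another 180 s to score potentiation.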
# Numbers stand for hits; . = inactive; ? = inconclusive; / = not tested or not shown. Most compounds without a hit are left out; they make up all but 2.1% or so of the library.
SMILES,LDHA block,D2 PAM-1,D2 antagonist,D2 ag-1,D2 ag-2,D2 PAM-2
O=C(Cc1ccccc1)N1CCN(Cc2ccc([N+](=O)[O-])cc2)CC1,.,.,.,.,.,.
CSc1ccc(CN2CCN(c3ccccc3C)CC2)cc1,.,.,70.8,.,.,.
COc1ccccc1N1CCN(Cc2ccc(SC)cc2)CC1,.,.,78.8,.,.,.
[O]=[Sb]([OH])([OH])[c]1ccccc1,-38.3,/,/,/,/,/
Cc1ccc(NC(=O)CN2C(=O)CN=C(c3ccc(F)cc3)c3c2sc(C)c3C)cc1,.,/,/,/,/,/
CC(C(=O)c1c[nH]c2ccccc12)N(Cc1ccc(F)cc1)C1CC1 (stereo unspecified),.,/,/,/,/,/
O=C(COc1ccc(Br)cc1)N1CCN(Cc2ccncc2)CC1,-38.8,.,.,.,.,.
CCCCCCNC(=O)N[C@@H](Cc1ccc(O)cc1)C(=O)NCCC[C@H]1CN2C(=NC[C@H]2C)N1CC1CCC1,.,.,.,.,.,.
Cc1cc(C)c(NC2=NCCCS2)c(C)c1,.,.,.,.,.,50.3
CC(=O)NC1CC2CCCC(C1)N2 (stereo unspecified),.,.,.,.,.,.
COc1cccc(CN2CC=C(c3ccc(F)cc3)CC2)c1,.,.,72.4,.,.,.
O=C1NC(=S)NC(=O)C1=Cc1ccc(Br)s1,-38.1,.,.,.,.,.
O=C(COc1ccc2c(-c3ccccc3)cc(=O)oc2c1)N1CCN(CCO)CC1,.,/,/,/,/,/
c1ccc(CN2CCc3nc4ccccc4cc3C2)cc1,.,.,76.4,95.1,78.0,.
COc1cccc(CCNCc2ccc(Br)cc2)c1,.,/,/,/,/,/
Cc1cccc(-n2c(/C=C/c3ccco3)nc3ccccc3c2=O)c1,.,/,/,/,/,/
O=C1NC(=S)NC(=O)C1=Cc1cccc2cc3ccccc3cc12,.,.,.,.,.,.
O=Cc1c(C(=O)O)n(Cc2ccc(Cl)cc2)c2ccccc12,.,.,.,.,30.5,.
CCCCCCNC(=O)N[C@H](Cc1ccc(O)cc1)C(=O)NCCC[C@H]1CN2C(=NC[C@H]2CCC)N1CC1CCC1,/,/,33.7,/,.,.
CCc1nn(CC(=O)N2CCC3(CC2)OCCO3)c(=O)c2cc3ccccc3n12,.,.,.,.,31.8,.
CC1(C)CSC(Nc2ccc(F)c(Cl)c2)=N1,.,.,.,.,.,31.9
O=C(C[N+]12CCC(CC1)C(OC(=O)c1ccccc1)C2)c1ccc([N+](=O)[O-])cc1 (stereo unspecified),.,.,33.0,.,.,.
Clc1ccccc1CN1CCN(c2ccccc2Cl)CC1,.,.,.,.,.,.
COC(=O)c1ccc(N2C(=O)CC(N3CCC(n4c(=O)[nH]c5ccccc54)CC3)C2=O)cc1 (stereo unspecified),.,.,.,.,.,.
CCN1CCN(Cc2cc(C(C)(C)C)c(O)c(C(C)(C)C)c2)CC1,/,/,45.9,/,.,.
SMILES,LDHA block,D2 PAM-1,D2 antagonist,D2 ag-1,D2 ag-2,D2 PAM-2
CCN1C(=O)C(O)(C(F)(F)F)c2cc(C(O)(C(=O)OC)C(F)(F)F)ccc21 (stereo unspecified),.,/,/,/,/,/
CCc1ccc(CN2CCN(Cc3ccc(SC)cc3)CC2)cc1,.,.,.,.,.,/
c1ccc(CCNC2CCCCCCC2)cc1,.,/,/,/,/,/
Cc1cc(NCCN)nc2ccccc12,.,.,57.8,.,.,.
COc1ccc2c(CN3CC=C(c4ccccc4)CC3)cc(=O)oc2c1,.,.,.,.,.,.
NCCc1c[nH]c2ccc(F)cc12,/,/,94.7,/,.,.
OC(CN(Cc1ccccc1)Cc1ccccc1)c1ccc2cc[nH]c2c1 (stereo unspecified),.,/,/,/,/,/
Cc1c(C=O)c(C)n(C(C)C)c1C,.,/,/,/,/,/
COc1ccccc1N1CCN(Cc2ccc(Cl)cc2Cl)CC1,.,.,34.7,.,.,.
CC(=O)NC1CC2CCC(C1)N2 (stereo unspecified),.,.,.,.,.,36.2
O=C(COC(=O)CCc1nc2ccccc2s1)Nc1ccc(Cl)cc1C(=O)c1ccccc1,.,/,/,/,/,/
O=[N+]([O-])/C=C\c1ccc2c(c1)OCO2,.,/,/,/,/,/
CC[C@H]1C2C[C@H]3[C@@H]4N(C)c5ccccc5C45C[C@H](C2[C@H]5O)N3[C@@H]1O (stereo partly specified),.,.,35.8,.,.,.
CCN(CC)CCCOC(=O)C(OC(C)C)(c1ccccc1)c1ccccc1,.,.,57.1,.,.,.
N#Cc1ccc(NC(=O)CCC2CCCC2)cc1Cl,.,/,/,/,/,/
CC1=C(C(=O)OCc2ccc3c(c2)OCO3)[C@H]2C[C@](C)(N1)Oc1ccccc12,.,/,/,/,/,/
O=C1NC(=S)NC(=O)C1=Cc1c(Cl)cccc1Cl,.,.,/,.,/,/
O=[N+]([O-])c1ccc(N2CCNCC2)cc1NC1CC1,/,/,.,/,.,.
Cc1cc2ccccc2n1CC(=O)NCC1(CC(=O)O)CCCCC1,.,/,/,/,/,/
CCC1C2CC3C4N(C)c5ccccc5C45CC(C2C5O)N3[C@@H]1O (stereo partly specified),.,.,.,.,.,.
CCNc1cc(N2CCNCC2)ccc1[N+](=O)[O-],/,/,35.3,/,.,.
CCN1CCN(Cc2ccc(C)cc2)CC1,.,.,.,.,.,.
O=[N+]([O-])c1cccc(CN2CCN(Cc3ccc(Br)cc3)CC2)c1,?,.,89.7,.,.,.
O=C(CCCN1CCC(n2c(=O)[nH]c3ccccc32)CC1)c1ccc(F)cc1,.,.,76.6,.,.,.
CC1(C)OC(c2ccccc2)=C/C(=C/C=C2C(=O)NC(=S)NC2=O)O1,.,.,63.0,.,.,.
O=C(Cn1ncc2ccccc21)N1CCC2(CC1)OCCO2,.,.,.,.,.,.
Cc1[nH]nc2c1C(c1ccc(-c3ccc(F)cc3)o1)SCC(=O)N2 (stereo unspecified),.,/,/,/,/,/
CN1/C(=C\C=C2C(=O)NC(=S)NC2=O)C(C)(C)c2ccccc21,.,.,30.6,.,127.6,.
COC(=O)C1=C(c2ccc(C(C)=O)cc2)C[C@@H]2CC[C@H]1N2C(=O)NC(C)C,.,.,52.2,.,.,.
CCCN1CCC[C@@H]2Cc3nc(N)ncc3C[C@H]21,.,116.6,/,125.6,/,/
